High-throughput results (PubChem)
Most compounds without a hit are left out; they make up all but 7.4% or so of the library.
NPC1 promoter act: activators of NPC1 promoter; Huh7 NPC1 promoter luciferase reporter, 24 h; Potency, µM (series often up to 9.22 µM), inactives show at the top dose activation, actives largely listed as activators; 2.4% of 320,000 active; AID 485313; further: % of control where 0% means no effect; nearly all actives have a fitted effect of over 60% in size
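In 1536-well qHTS, Huh7 cells harboring an NPC1 promoter–luciferase construct received compound for 24 h; activation was quantified by luminescence following luciferase reagent addition.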
ELG1 genotox: genotoxicity induction in ELG1-luciferase HEK293T cells. Potency, µM (top dose mostly 46 µM), without a hit: top-dose activity change, positive = activation, most hits filed as activators. HEK293T ELG1-luciferase reporter, luminescence, 16 h. 1.3% of 330,000 active. AID 504466; further: % of control where 0% means no effect; nearly all actives have a fitted effect of over 60% in size
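HEK293T cells expressing luciferase-tagged ELG1 were exposed to compound or DMSO vehicle for 16 hr at 37 °C and 5% CO2. Luciferase activity was then measured with ONE-Glo after 30 min at room temperature.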
SMN2 splice up: SMN2 splice variant enhancement. HEK293 SMN2-luciferase splicing reporter, luminescence, 30-36 h. Potency, µM (highest dose often 46.1 µM), for the others: at the top dose activity change, positive = activation, hits mostly activators. 2.8% of 210,000 active. AID 1458; further: % of control where 0% means no effect; nearly all actives have a fitted effect of over 55% in size
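HEK293 cells carry an SMN2 […]–luciferase reporter in which exon 7 inclusion puts luciferase in frame. Cells were plated 10-12 h before compound addition, then incubated 30-36 h at 37C. ONE-Glo luminescence was read; sodium butyrate at 4.5 mM final served as control.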
Rab9 prom act: Rab9 promoter activation. Huh7 Rab9 promoter-luciferase reporter, luminescence, 24 h. Potency, µM (titrated, usually from 9.22 µM), for inactives: at the top dose activation, negative = inhibition, actives largely listed as activators. 2.8% of 320,000 active. AID 485297; further: % of control where 0% means no effect; nearly all actives have a fitted effect of over 60% in size
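Luciferase signal after 10 min detection reagent at ambient indicates Rab9 promoter upregulation; stably transfected Huh7 cells were treated 24 h with compound in DMSO at 37 °C, 5% CO2.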
FLuc modulator: inhibits or activates purified firefly luciferase, miR-21 counter-screen | P08659 | 6.9% of 360,000 active | AID 588342 | purified FLuc, Km substrates, luminescence inhibition | Potency, µM (top dose mostly 57.5 µM), without a hit: top-dose activity change, negative = inhibition, hits mostly inhibitors;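 further: plate controls were vehicle for no effect and reference inhibitor for full effect; nearly all actives have a fitted effect of over 55% in size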
Target sequence (P08659 whole entry, looked up): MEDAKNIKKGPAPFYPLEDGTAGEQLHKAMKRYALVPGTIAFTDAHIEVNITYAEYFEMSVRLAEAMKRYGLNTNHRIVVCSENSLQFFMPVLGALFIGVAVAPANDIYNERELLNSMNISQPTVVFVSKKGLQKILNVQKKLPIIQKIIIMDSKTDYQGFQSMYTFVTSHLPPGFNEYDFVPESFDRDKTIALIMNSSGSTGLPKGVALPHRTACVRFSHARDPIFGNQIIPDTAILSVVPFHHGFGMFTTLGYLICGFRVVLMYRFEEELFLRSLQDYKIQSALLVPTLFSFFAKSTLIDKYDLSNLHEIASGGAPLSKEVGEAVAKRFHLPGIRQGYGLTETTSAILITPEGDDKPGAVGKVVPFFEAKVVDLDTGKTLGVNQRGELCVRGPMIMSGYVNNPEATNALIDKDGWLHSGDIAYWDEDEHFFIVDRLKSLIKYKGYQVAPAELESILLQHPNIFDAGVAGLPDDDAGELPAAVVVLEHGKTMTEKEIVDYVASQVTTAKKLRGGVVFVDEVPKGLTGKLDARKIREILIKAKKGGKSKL
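Purified P. pyralis luciferase, 10 nM final, with Km-level 10 uM D-luciferin and 10 uM ATP in 50 mM Tris acetate pH 7.5, 10 mM Mg acetate, 0.01% Tween-20, 0.05% BSA; 6-point qHTS titration about 60 µM downward; luminescence read.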
The depositor's hits bear a star; ? = inconclusive; . = no result shown; [ ] = remark or other dose. The call rests on the fitted dose curve; in most records, active means well fitted curve in the direction sought with a large enough effect; inconclusive means small, poorly fitted or top-dose-only effect, or another doubt; inactive means no such curve, though single readings can be large; an effect the other way counts as inactive or inconclusive. Potency means the concentration at half of the fitted maximal effect.

SMILES	NPC1 promoter act	ELG1 genotox	SMN2 splice up	Rab9 prom act	FLuc modulator
O=C(Nc1ccc2c(c1)OCCO2)c1ccc(Cl)cc1	0.71µM*	?	.	0.45µM*	1.5µM*
O=C(/C=C/c1c(F)cccc1Cl)Nc1nc2ccccc2[nH]1	3.2µM*	?	7.1µM*	2.8µM*	-19%
O=C(/C=C/c1ccc2c(c1)OCCO2)N1CCN(c2ccc(F)cc2)CC1	-3%	-4%	.	-2%	24µM*
C/C(=N/Nc1cc(-c2ccccc2)nc(-c2ccccc2)n1)c1ccc(O)cc1	-5%	0%	.	-3%	11µM*
c1cncc(-c2noc(-c3ccc4ccccc4c3)n2)c1	0.32µM*	2.1µM*	.	0.28µM*	1.2µM*
COC(=O)C1=C(CN2CCN(C)CC2)NC(=O)NC1c1cc(C)ccc1C (stereo unspecified)	-2%	-1%	14%	-10%	0%
c1ccc(CSc2ccc(-c3cccs3)nn2)cc1	3.2µM*	?	16µM*	2.8µM*	1.9µM*
CCOc1ccc2nc(N3CCC(C(=O)N4CCN(C(=O)c5ccco5)CC4)CC3)sc2c1	7%	1%	-46%	20%	13µM*
COc1ccccc1C(=O)Nc1ccc(N2CCN(S(C)(=O)=O)CC2)cc1	25%	9.2µM*	?	?	?
Cc1ccn2cc(-c3ccc(C)c(NS(=O)(=O)c4ccc(Cl)cc4)c3)nc2c1	.	.	-31%	.	11µM*
C=CC1=C2C=C(C3CC3)N(c3ccc(OC)cc3)C=C2C(=O)C(C)(OC(=O)c2ccco2)C1=O (stereo unspecified)	.	.	14%[9.22 µM]	.	.
COc1ccc(C(=O)/C=C(\C)Nc2ccc(NC(C)=O)cc2)cc1	?	4%	-17%	2.8µM*	?
COc1ccccc1N1C(=O)S/C(=C\c2cc(C)n(C)c2C)C1=O	3.5µM*	?	14µM*	2.5µM*	12µM*
Brc1cccc(-c2cnco2)c1	-6%	3%	.	-4%	-1%
COC(=O)/C(=C/c1ccc(OC)cc1)NC(=O)c1ccco1	-2%	0%	-6%	1%	-2%
CN(C)c1cccc(C(=O)NC2CCCc3ccccc32)c1 (stereo unspecified)	-1%	4%	.	0%	-3%
Cn1cccc1C(=O)OCC(=O)Nc1ccc2c(c1)OCCO2	.	1µM*	.	.	.
CCCNc1ccc(-c2nc(-c3ccccn3)no2)cc1[N+](=O)[O-]	.	.	.	.	-1%
COc1ccc(/C=N/Nc2nc(Nc3ccccc3)nc(N3CCCC3)n2)cc1	5%	-14%	-20%	4%	-10%
CCN(CC)S(=O)(=O)c1ccc2c(c1)N(CC(=O)NCCCN1CCN(c3ccc(OC)cc3)CC1)C(=O)CO2	.	.	.	.	0%
CCOc1ccc(N2Cc3ccccc3C2)cc1	?	23µM*	?	3.5µM*	12µM*
CCOc1ccc(OCC)c(NC(=O)CCc2c(C)nc3c(c2C)c(=O)n(C)c(=O)n3C)c1	.	.	0%	.	0%
O=C(COc1ccccc1)Nc1cccc(-c2cn3cccnc3n2)c1	14%	-7%	.	?	15µM*
COc1ccc(NC(C)=O)cc1S(=O)(=O)NC1CCSc2ccccc21 (stereo unspecified)	1%	7%	.	-5%	1%
Nc1nc(CSC(=S)N2CCOCC2)nc(Nc2ccc(F)cc2)n1	26%	?	14µM*	?	?
SMILES	NPC1 promoter act	ELG1 genotox	SMN2 splice up	Rab9 prom act	FLuc modulator
NC(=O)c1ccccc1NC(=O)/C=C/c1cccc(Cl)c1	3.2µM*	7%	11µM*	2.2µM*	6.7µM*
COc1ccc(-c2ccc(SCC(=O)N3c4ccccc4CC3C)nn2)cc1OC (stereo unspecified)	11%	-4%	?	-2%	4.3µM*
Nc1nc2ccccc2n1/N=C/c1ccc(Br)cc1	?	16µM*	35µM*	?	?
COc1cc(NC(=O)c2noc3c2CCC3)c(OC)cc1Cl	7%	6%	?	0%	7%
CCc1ccc(/C=C2/SC(=S)N(CCC(=O)Nc3cccc(C(=O)O)c3)C2=O)cc1	?	?	.	25%	2.1µM*
CCCOc1ccc(C(=O)Nc2ccc(S(=O)(=O)Nc3onc(C)c3C)cc2)cc1	3%	17%	-24%	2%	8.5µM*
COc1ccc(CCN=C(N)NS(=O)(=O)c2ccc(C)c(C)c2)cc1	-4%	0%	-7%	1%	-19%
Cc1cccc(-c2c3c(=O)n(C)c(=O)n(C)c3cn2C(C)C)c1	1%	1%	30%	-7%	1%
CN(C)S(=O)(=O)Nc1ccc2c(c1)Cc1ccccc1-2	16%	?	?	24%	27µM*
CC(=O)NCc1ccc(C(=O)CN2C(=O)NC3(CCCCC3C)C2=O)s1 (stereo unspecified)	-2%	-2%	.	-4%	5%
CC(=O)c1cccc(N=Nc2c(-c3ccccc3)[nH]n(-c3ccccc3)c2=O)c1	-7%	-8%	-16%	-7%	?
NC(=O)C1CCCN(C(=S)Nc2cccc3ccccc23)C1 (stereo unspecified)	-4%	1%	23%	-6%	1%
COc1cccc(-c2cc(NCc3cccs3)ncn2)c1	.	.	8.9µM*	.	.
O=C(O)CCC/C=C\C[C@@H]1[C@@H](/C=C/[C@H](O)C2Cc3ccccc3C2)[C@@H](F)C[C@@H]1O	5%[46.1 µM]	.	.	?	.
CN(C)/C=C/C(=O)c1cnc(-c2ccc(Cl)cc2)s1	1µM*	?	10µM*	0.5µM*	2.7µM*
CC1CCC(NC(=O)c2ccc(NS(=O)(=O)c3ccc4[nH]c(=O)[nH]c4c3)cc2)CC1 (stereo unspecified)	?	18µM*	.	?	?
O=C(CSc1ncnc2c1nnn2-c1ccc(F)cc1)NCc1ccco1	-4%	0%	-10%	-3%	-16%
CCc1ccc(CNC(=O)C(CC)n2ccc3cc(S(=O)(=O)N4CCCCC4)ccc32)cc1 (stereo unspecified)	.	.	.	.	4%
